CR mimetic SO – reduction of superoxide in aged yeast, primary screen, HTS | AID 2690, 2010 | S. cerevisiae aged cells, superoxide DHE fluorescence; stronger effect = lower value | superoxide response (% of plate mean), % at 10 µM | actives 0.18% (n = 330,000);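 active = superoxide response under a set limit, about three screen SD below normal, cut at about 65% in these data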;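 note: yeast aged for seven days with compound at 30 °C before DHE staining; 100% = average MFI of all compound-treated wells on the plate with controls excluded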
AHR activator – AHR activators, primary screen, cell-based, luminescence, luciferase reporter, human; Aryl hydrocarbon receptor (Homo sapiens), P35869; AHR-responsive luciferase reporter cells; activation, % at 5 µM; actives 2.5% (n = 320,000); in the data active = activation above about 47%;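 note: 0% = vehicle wells and 100% = reference agonist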
HGIII-sPLA2 inh – human group III sPLA2 inhibitors, primary screen, biochemical, QFRET, BODIPY PC-A2 liposome substrate. Group 3 secretory phospholipase A2 (Homo sapiens), Q9NZ20. QFRET BODIPY PC-A2 liposome hydrolysis, fluorescence. inhibition, % at 12.2 µM. actives 0.56% (n = 370,000);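 active = inhibition above mean plus 3 SD of compounds lying within the high and low control bounds, cut at about 19% in these data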;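 note: 0% = median of test compound wells and 100% = no enzyme DMSO wells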
HIF act – HIF pathway transcriptional activators, primary screen, cell-based, U2OS HRE-luciferase, luminescence | actives 0.32% (n = 300,000) | activation, % at 7.5 µM (by protocol) | U2OS HRE-luciferase reporter; normalized: DMSO 0%, desferrioxamine 100%;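 active = mean activation of at least 10% of the iron chelator positive control signal, with at least half of replicates also reaching 10%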
PLC-gamma1 inh – PLC-gamma1 enzyme inhibitors, primary screen, biochemical, fluorescence, purified enzyme. actives 0.84% (n = 370,000). fluorogenic substrate. inhibition, % at 12.2 µM. 1-phosphatidylinositol 4,5-bisphosphate phosphodiesterase gamma-1 (Homo sapiens), P19174; in the data active = inhibition above about 9.5%
PLC-beta3 inh – human PLC-beta3 inhibitors, primary screen, biochemical, fluorescence; 1-phosphatidylinositol 4,5-bisphosphate phosphodiesterase beta-3 (Homo sapiens), Q01970; Purified PLC-beta3, fluorogenic substrate; inhibition, % at 12.2 µM; actives 0.18% (n = 370,000); AID 720704, 2013; in the data active = inhibition above about 11%;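 note: 0% = median of compound wells on plate and 100% = full blocker control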
* hit, by the source's call; i = inactive; x = no result shown. Hits are enriched below; roughly 3.9% of the tested compounds scored in any of these assays.

SMILES	CR mimetic SO	AHR activator	HGIII-sPLA2 inh	HIF act	PLC-gamma1 inh	PLC-beta3 inh
CCn1ncc(C2=NOC(C(=O)Nc3ccc4c(c3)OCO4)C2)c1C (configuration not stated)	109.7	3.9	0.6	110.2*	-0.5	-2.0
Cn1c(CC(=O)Nc2ccc(Cl)c(Cl)c2)nnc1SCC(=O)Nc1nccs1	100.8	3.8	-4.6	-0.5	1.5	1.5
O=C(Nc1cccs1)Nc1ccccc1Br	81.2	57.5*	5.1	0.7	-5.6	-5.4
O=C(O)c1c(C(=O)N2N=C3/C(=C/c4ccccc4)CCCC3C2c2ccccc2)cccc1[N+](=O)[O-] (configuration not stated)	102.6	78.4*	-13.3	0.6	-1.3	-10.8
O=C(N/N=C/c1cc2c(cc1[N+](=O)[O-])OCO2)c1cccnc1	105.1	50.8*	-6.7	-0.3	2.1	-3.0
CCN1Cc2nnn(Cc3ccccc3)c2-c2cc(N3CCCC3)ccc2S1(=O)=O	x	x	-1.4	x	-52.1	-64.3
CC(NC(=O)CC1Nc2ccccc2NC1=O)c1ccccc1 (configuration not stated)	104.0	15.9	-2.8	0.0	-53.7	-73.1
Cc1ccc(C)c(Nc2nc(-c3ccncc3)nc3ccccc23)c1	107.0	67.9*	0.4	0.6	-17.9	-40.1
CCCc1cc(=O)n2[nH]c(-c3ccc(C)cc3)cc2n1	90.9	68.7*	8.8	1.9	-5.3	-7.9
Oc1ccccc1-c1cc(-c2cccc(F)c2)n[nH]1	102.0	72.3*	-40.6	4.5	4.7	-0.2
O=c1cc(-c2ccccc2)nc2cc(-c3ccco3)[nH]n12	63.0*	37.5	7.3	-11.7	-47.2	-71.1
Oc1ccc(C[C@@H]2CNCCN2CCC23CC4CC(CC(C4)C2)C3)cc1	104.4	2.7	14.4	0.0	3.4	-1.1
COc1cc2c(cc1NC(=O)C(C)OC(=O)C1CC(=O)N(Cc3ccco3)C1)oc1ccccc12 (configuration not stated)	105.5	53.8*	-28.1	2.4	1.5	3.3
COc1cc(/C=N/NC(=O)Cc2ccccc2)cc([N+](=O)[O-])c1O	106.5	0.1	0.7	-0.8	5.0	-1.9
CC1=NN(C(N)=S)C(=O)C1N=Nc1cccc2ccccc12 (configuration not stated)	102.7	92.7*	x	0.2	x	x
CN(C)S(=O)(=O)c1cccc(NC(=O)c2ccc(-n3cncn3)c([N+](=O)[O-])c2)c1	104.5	6.4	-3.6	-0.6	3.3	-2.7
Nc1ncnc(Nc2ccc(F)c(Cl)c2)n1	105.8	4.7	5.1	1.6	9.3	-3.9
C=CCc1ccccc1OCCSc1nc2ccc([N+](=O)[O-])cc2s1	85.3	55.6*	3.0	0.0	-0.4	-0.5
CCN1C(=O)[C@@H]2[C@@H](c3ccc(-c4ccc(F)cc4)c(OC)c3)N3CCC[C@@]3(C(=O)OC)[C@@H]2C1=O	80.5	-1.0	-5.4	x	0.1	-1.4
N/C(=N\N=C\c1ccc(O)cc1)c1nonc1N	99.7	0.8	2.2	2.4	10.7*	9.1
CC1=NN(c2ccccc2)C(=O)/C1=C\c1ccc(Br)s1	104.5	23.2	6.1	0.3	0.7	4.8
O=C(O)/C=C\C(=O)Nc1ccccc1C#Cc1ccc(Br)cc1	112.8	68.6*	5.1	2.4	-51.0	-70.5
O=C(c1ccc(N2CCCC2=O)cc1)N1CCN(c2ccccc2Cl)CC1	44.5*	-1.2	-3.5	x	1.6	-1.4
O=c1c2c(-c3cccs3)csc2ncn1-c1ccc(Br)cc1	96.0	64.8*	4.1	-0.5	-9.6	-8.4
CC(C)Cc1nnc(NC(=O)CCS(=O)(=O)c2ccc(Cl)cc2)s1	100.4	0.8	-2.9	-0.3	5.9	-9.0
SMILES	CR mimetic SO	AHR activator	HGIII-sPLA2 inh	HIF act	PLC-gamma1 inh	PLC-beta3 inh
Cc1c(O)nc(SCC(=O)Nc2ccc3c4c(cccc24)CC3)n(-c2ccc(F)cc2)c1=O	88.9	8.3	0.4	0.2	-12.6	-11.8
Cc1ccc(/C=N/NC(=O)C[n+]2ccccc2)s1	85.3	1.9	1.6	0.3	1.2	0.3
COc1ccc(OC)c(NC(=O)c2ccc(-c3cccs3)cc2)c1	96.9	75.8*	-5.9	-0.2	-68.2	-70.0
Cc1c(C)c2cc(Cl)c(OCC(=O)N3CCN(c4ccc(F)cc4)CC3)cc2oc1=O	93.2	0.7	-4.4	-0.2	0.2	-4.7
Cc1ccc(NC(=O)CC2S/C(=N/c3nccs3)N(C)C2=O)cc1C (configuration not stated)	111.0	52.5*	-11.8	0.3	1.5	2.0
C=CCc1c(C)nc(-c2ccccc2)nc1N/N=C/c1ccncc1	104.9	61.4*	-0.9	2.6	1.3	-4.9
CN(c1ccc(NC(=O)CCc2c[nH]c3ccccc23)cc1)c1ccccn1	x	x	-37.7	x	-7.8	-11.7
CC(=O)NC(c1ccc2ccccc2c1)c1ccc2cccnc2c1O (configuration not stated)	84.3	1.3	14.7	89.9*	-16.0	-27.6
CCN1Cc2c(/C=C/c3ccccc3)nc3ccc(OC)cc3c2N(c2cccc(Cl)c2)C1	89.7	65.0*	-0.2	-2.5	-111.5	-151.6
O=C(Nc1ccc(Nc2ccccc2)cc1)c1ccc(Cl)cc1[N+](=O)[O-]	99.5	0.2	4.7	0.3	2.3	-6.4
COc1ccccc1C(=O)NCCC(=O)NCc1ccncc1	102.3	4.8	7.0	x	-55.6	-4.5
CCN/N=C(\Cc1nc2ccccc2[nH]1)c1ccccc1	96.6	18.9	-8.2	1.3	-72.5	-85.2
NC(=O)c1c(/N=C/c2cccs2)sc2c1CCCC2	100.7	69.8*	-8.4	0.8	-61.9	-64.1
CCn1c(=O)n(CC(=O)N2CCC(C)CC2)c(=O)c2ccccc21	x	x	1.5	x	-0.8	-2.0
O=C(Nc1nnc(C2CC2)s1)c1n[nH]c(=O)c2ccccc12	93.2	65.2*	15.9	0.0	0.5	-8.1
Cc1ccc(/C=N/NC(=O)c2cccs2)o1	101.1	77.8*	1.2	1.7	-4.8	-2.9
CCc1ccc(-c2cc(C(=O)N/N=C/c3c[nH]c4ccccc34)[nH]n2)cc1	125.4	55.4*	-15.2	-15.3	-8.0	-15.0
COCCN(C(=O)C1=COCCO1)c1c(N)n(CC(C)C)c(=O)[nH]c1=O	80.2	-0.8	18.6	x	0.5	-5.2
C=CCn1c(SCC(=O)O)nnc1-c1ccco1	x	x	0.6	x	-2.8	0.9
C=CCc1c(C)nc(C)nc1N/N=C/c1ccccc1	105.1	65.7*	-3.3	-0.2	-3.7	-3.3
COc1ccc(OC)c2sc(NC(=O)C3CC3)nc12	93.8	74.9*	5.4	-0.4	-14.0	-27.2
CC(C)CNC(=O)c1oc2ccccc2c1COc1ccccc1	85.7	5.6	0.5	-0.2	0.5	0.5
CN(N)c1nc(-c2ccccc2)cc(-c2ccccc2)n1	107.4	66.3*	5.1	-2.7	-26.2	-37.6
CC(=O)c1cccc(N(C(=O)c2ccccn2)C(C(=O)NC2CCCCC2)c2ccccc2)c1 (configuration not stated)	99.4	-0.5	-6.9	38.6*	0.3	1.2

Compound activity from PubChem BioAssay.
